Screening data deposited in PubChem by several laboratories.
Shown are actives, neighbours in structure and some others; about 5.9% of the full set was active somewhere.
ALR H2O2 inh = inhibitors of human sulfhydryl oxidase ALR | actives 3.8% (n = 290,000) | inhibition, % (no concentration beside the values) | purified ALR, DTT oxidation, H2O2 HRP-luminol luminescence;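 active = mean replicate inhibition above about 79%, with every replicate also reaching it, limit read from the data; inconclusive = only one of the two criteria met; inactive = mean below limit and not every replicate reaching it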
LANA-H2B inh = blocks KSHV LANA binding to histone H2A/H2B. Q9QR71. cell-free LANA-H2A/H2B peptide, fluorescence polarization. inhibition, % (no concentration beside the values). actives 0.6% (n = 320,000); in the data active = inhibition mostly above about 10%, no sharp cut-off; inactive = mostly below about 6.7%
PRMT1 inh = blocks human protein arginine methyltransferase 1. AID 652257. actives 1.3% (n = 370,000). Q99873. inhibition, % at 2.79 µM. recombinant PRMT1, activity-based probe fluorescence polarization;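 active = inhibition above about 21% made by adding two undisclosed values, limit read from the data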
rCAG binder = binds r(CAG) RNA repeats | r(CAG) RNA repeat, TO-PRO-1 dye displacement fluorescence | inhibition, % at 3 µM | actives 1.3% (n = 370,000) | AID 651821;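 active = inhibition above the plate cutoff, the mean of all test compounds on that plate plus 3 SD, cut at about 35% in these data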;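 also: higher means more dye released from RNA so lower well fluorescence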
ABHD5-PLIN5 inh = ABHD5-PLIN5 protein interaction inhibition | actives 0.78% (n = 360,000) | Q00G26+Q8WTS1 | Split G. princeps luciferase complementation, luminescence, 4 h | inhibition, % at 4 µM | AID 602281;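 active = inhibition above the mean inhibition across every tested compound plus 3 SD, cut at about 22% in these data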
Target sequence (Q00G26 whole entry, looked up): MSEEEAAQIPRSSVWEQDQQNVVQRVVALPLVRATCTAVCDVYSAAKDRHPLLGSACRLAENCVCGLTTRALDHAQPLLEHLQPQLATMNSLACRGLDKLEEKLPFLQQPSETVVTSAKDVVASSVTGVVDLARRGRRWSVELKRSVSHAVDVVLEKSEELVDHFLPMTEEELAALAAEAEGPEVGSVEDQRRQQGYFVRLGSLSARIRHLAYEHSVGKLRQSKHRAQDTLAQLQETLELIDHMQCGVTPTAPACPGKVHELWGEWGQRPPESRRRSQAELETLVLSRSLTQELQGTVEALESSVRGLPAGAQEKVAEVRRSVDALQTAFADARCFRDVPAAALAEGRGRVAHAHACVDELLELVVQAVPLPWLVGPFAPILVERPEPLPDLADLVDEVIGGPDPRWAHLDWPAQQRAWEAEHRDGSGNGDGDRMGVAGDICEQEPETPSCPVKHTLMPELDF
Target sequence (Q8WTS1 whole entry, looked up): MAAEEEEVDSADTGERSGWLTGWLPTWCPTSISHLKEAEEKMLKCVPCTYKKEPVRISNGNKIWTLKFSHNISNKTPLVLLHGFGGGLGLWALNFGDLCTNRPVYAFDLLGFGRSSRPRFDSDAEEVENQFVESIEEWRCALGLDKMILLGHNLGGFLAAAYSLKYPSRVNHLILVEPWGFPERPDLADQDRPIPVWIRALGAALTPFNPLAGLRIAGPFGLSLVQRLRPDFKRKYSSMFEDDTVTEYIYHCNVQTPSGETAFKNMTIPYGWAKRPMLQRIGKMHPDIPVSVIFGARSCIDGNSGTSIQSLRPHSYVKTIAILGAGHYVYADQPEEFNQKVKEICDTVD
Rtt109 Vps75 = blocks Candida albicans Rtt109/Vps75 acetyltransferase activity | purified Rtt109/Vps75, ThioGlo CoA-SH fluorescence, 4 h | AID 540336 | actives 0.16% (n = 330,000) | Q5AAJ8 | inhibition, % at 34.9 µM;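 active = inhibition of at least 50% in every replicate; inconclusive = best replicate reaches 50% inhibition but some replicates fall short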
ABHD5 PLIN5 conf = confirmation of human ABHD5-PLIN5 interaction inhibitors; shares compounds with ABHD5-PLIN5 inh; biochemical ABHD5-PLIN5 interaction, luminescence; inhibition, % at 4 µM; actives 67% (n = 2,200); AID 651612; in the data active = inhibition above about 23%
HNF4 counter = HNF4 split-luciferase signal hit, counter-screen. shares compounds with ABHD5-PLIN5 inh. HNF4 dimerization, luminescence, biochemical. inhibition, % at 4 µM. actives 77% (n = 2,200);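 active = mean inhibition across replicate wells exceeding the computed hit threshold, cut at about 13% in these data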;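 also: light from luciferase halves that rejoin when HNF4 fusion proteins dimerize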
A number is an active result; - = inactive; ? = inconclusive; . = not tested or not shown.

SMILES	ALR H2O2 inh	LANA-H2B inh	PRMT1 inh	rCAG binder	ABHD5-PLIN5 inh	Rtt109 Vps75	ABHD5 PLIN5 conf	HNF4 counter
O=C(C[n+]1cccc(CNC(=O)c2ccc(OC(F)F)cc2)c1)Nc1ccc(SC(F)F)cc1	-	-	-	-	29	-	-	-
COc1ccc(/C=C2\COc3ccccc3C2=O)cc1OC	-	-	-	-	33.2	-	76.4	71.0
O=C(COc1ccc2c(c1)oc(=O)c1ccccc12)N[C@@H](Cc1ccccc1)C(=O)O	-	-	-	-	-	-	.	.
CCCCCCCCN1C(=O)[C@H](CC(=O)NCc2ccc(C)o2)C[C@@]2(C(=O)OCC)CCC=C12	.	.	-	-	31	.	28	16
C=CCSC1=C(C#N)C(c2ccccc2OC)CC(=O)N1 (stereo not drawn)	-	-	-	-	-	-	.	.
O=C(O)c1cc(NS(=O)(=O)c2ccc3ccccc3c2)ccc1O	-	-	-	-	-	-	.	.
Cc1onc(C(=O)N2CCN(C(c3ccc(Cl)cc3)c3ccc(Cl)cc3)CC2)c1[N+](=O)[O-]	.	.	-	.	.	.	.	.
CC(=O)c1ccc(N2CCN(S(=O)(=O)c3ccc4c(c3)C(Cl)(Cl)C(=O)N4)CC2)cc1	.	.	-	-	31	.	56	51
Oc1ccc(Br)cc1/C=N/n1c(-c2ccccc2)n[nH]c1=S	-	-	-	-	-	-	.	.
C=CCN1[C@H](CC(C)C)COc2cccc(F)c2S1(=O)=O	.	.	-	-	.	.	.	.
CC1CN(S(=O)(=O)c2cccc(-c3cn4ccccc4n3)c2)CC(C)O1 (stereo not drawn)	-	-	-	-	-	-	.	.
CCCCOC(=O)Nc1cc(C(=O)OC)ccc1C(=O)OC	-	-	.	.	28	-	43	-
Cc1ccccc1NC(=O)OCCN1CCCC12CCC(c1ccccc1)CC2 (stereo not drawn)	.	.	-	.	.	.	.	.
O=[N+]([O-])c1ccc(NC2CCN(Cc3ccccc3)CC2)c([N+](=O)[O-])c1	-	-	-	-	-	-	.	.
CCc1cccc2c(C(=O)CSc3nncn3-c3ccccc3OC)c[nH]c12	-	-	-	-	24	-	-	-
C[C@H](CO)N1C[C@H](C)[C@@H](CN(C)Cc2ccc(Oc3ccccc3)cc2)Oc2c(NC(=O)C3CC3)cccc2C1=O	-	-	-	-	27.9	-	-	-
CCC[C@@H](CN1CCC[C@H]1CN1C(N)=NC[C@@H]1Cc1ccccc1)N1C[C@@H]([C@H](C)CC)N(CCc2ccc(Cl)c(Cl)c2)C1=N	-	-	.	.	26	?	-	-
Cc1cc(C)nc(NS(=O)(=O)c2ccc(NCN3C(=O)c4ccccc4C3=O)cc2)n1	.	.	-	-	27	.	-	-
CCN(CC)c1ccc(C(=C2C=CC(=[N+](CC)CC)C=C2)c2ccccc2)cc1	.	.	-	-	98	-	102	109
CCOC(=O)C1=C(O)/C(=C/c2ccccn2)SC1=Nc1ccc(Cl)cc1	-	-	-	-	-	-	.	.
Cc1cccc(C)c1OCc1cn(CC(=O)c2ccc(O)cc2)nn1	.	.	-	-	45.0	-	65.9	36.8
N#C/C(=C\c1ccc(N2CCOCC2)o1)c1ccccc1	.	-	-	-	76	-	37	101
COC(=O)C1=C(C)N(Cc2ccccc2C(F)(F)F)C(=NCc2cc(OC)c(OC)c(OC)c2)NC1c1ccc(Cl)cc1 (stereo not drawn)	.	.	-	-	.	.	.	.
COc1ccc(-c2nn(-c3ccccc3)cc2CNC[C@H]2O[C@@H](n3cnc4c(=O)[nH]c(N)nc43)[C@H](O)[C@@H]2O)cc1	.	.	-	-	-	.	.	.
N#C/C(=C/c1ccc(N2CCOCC2)o1)C(=O)NC1CCCCC1	-	-	-	-	27	-	-	34
SMILES	ALR H2O2 inh	LANA-H2B inh	PRMT1 inh	rCAG binder	ABHD5-PLIN5 inh	Rtt109 Vps75	ABHD5 PLIN5 conf	HNF4 counter
COc1cc(/C=C2\CC/C(=C\c3cc(OC)c(OC)c(OC)c3)C2=O)cc(OC)c1OC	-	-	-	-	-	-	.	.
CCN1/C(=C/c2ccc3ccccc3[n+]2CC)C=Cc2ccccc21	-	-	-	-	41	?	55	53
Cc1ccc(-c2nc(C)sc2CC(=O)NCc2ccco2)cc1	.	.	-	-	27	-	27	33
CNc1ccc(-c2ccccc2CO)cn1	.	.	-	-	-	.	.	.
CCN1CCN(S(=O)(=O)c2ccc(Cl)c(C(=O)N(C)Cc3ccc(C(C)(C)C)cc3)c2)CC1	.	.	-	-	-	-	.	.
Cc1ccc(NC(=O)CSc2ccc(-c3ccco3)nn2)cc1	.	-	-	-	-	-	.	.
COc1cc(/C=C2\COC/C(=C\c3cc(OC)c(OC)c(OC)c3)C2=O)cc(OC)c1OC	.	.	-	-	47.1	-	101.4	100.6
CC(C)c1ccc(C(=O)NCCCN2CCOCC2)cc1	-	-	-	-	-	-	.	.
OCCN(Cc1cccnc1)Cc1ccccn1	.	.	-	-	-	-	.	.
N#Cc1c(NCCCO)nc(-c2ccco2)c2c1CCCC2	-	-	-	-	34.6	-	-	21.4
CCN(CC)c1ccc(C(=O)NNC(=O)CCl)cc1	.	-	-	-	-	-	.	.
CC(C)NC(=O)C1(C)CCN1C(=O)c1ccc2c(c1)OCO2 (stereo not drawn)	.	.	-	-	-	.	.	.
CSc1ccccc1OCc1cc(C(=O)N2CCc3c(Cl)cccc3C2)no1	-	-	-	-	-	-	.	.
CC(C)(C)OC(=O)N1CCC(N[C@@H](Cc2c[nH]c3ccccc23)C(=O)NCCc2c[nH]c3ccccc23)(C(=O)NC2CCCCC2)CC1	.	.	-	.	.	.	.	.
O=C(N/N=C/C(Br)=C/c1ccccc1)C(O)c1ccccc1 (stereo not drawn)	-	-	-	-	25	-	-	34
COC(=O)C1CN(CCc2ccccc2)CCS(=O)(=O)N1Cc1ccc(Cl)cc1 (stereo not drawn)	.	.	-	-	.	.	.	.
COc1cc(/C=N/n2c(-c3ccc4c(c3)NC(=O)CO4)csc2=Nc2cccc(C)c2)ccc1O	.	-	-	-	-	-	.	.
CS(=O)(=O)c1nc(-c2ccc(F)cc2)cc(C(F)(F)F)n1	.	.	-	-	51.3	-	63.4	98.8
COc1cc(C(C)=O)ccc1OCc1cn(CC(=O)c2ccc(O)cc2)nn1	.	.	-	-	24.9	-	53.0	31.1
Cc1cccc(N2CCN(C(=S)Nc3ccc4nc(N5CCN(C)CC5)cc(C)c4c3)CC2C)c1 (stereo not drawn)	.	-	-	-	24.6	-	-	-
NS(=O)(=O)c1ccc(N2CCCCCC2)c([N+](=O)[O-])c1	-	-	-	-	73.8	-	-	12.9
O=C1C(=O)c2c(C(=O)c3ccccc3)coc2-c2ccccc21	-	-	-	-	69	-	85	45
COCCNC(=S)N(c1ccccc1)C(C)C	-	-	-	-	-	-	.	.
CCCCOCCCNC(=O)C[C@H]1C[C@@]2(C(=O)OC)C(=C[C@H](COCc3ccccc3)O[C@@H]2C)N(CCc2ccc(OC)c(OC)c2)C1=O	.	.	-	-	.	.	.	.
